Screening results as filed in PubChem.
The entries come from a sample that favours hits as a whole.
LmPK inh – inhibitors of Leishmania mexicana pyruvate kinase | Potency, µM (doses to about 57.5 µM), without a hit: top-dose activity change, negative = inhibition, hits mostly inhibitors | hit rate 0.37% among 290,000 | Q27686 | purified LmPK, Kinase-Glo ATP luminescence, 1 h; active = well fitted curve in the direction sought with a large enough effect; inconclusive = small, poorly fitted or top-dose-only effect, or another doubt; inactive = no such curve, though single readings can be large; an effect the other way counts as inactive or inconclusive; note: potency is the fitted concentration of half-maximal effect; % is set by controls: 0 for no effect and ±100 for the full control effect
Target sequence (Q27686 whole entry, looked up): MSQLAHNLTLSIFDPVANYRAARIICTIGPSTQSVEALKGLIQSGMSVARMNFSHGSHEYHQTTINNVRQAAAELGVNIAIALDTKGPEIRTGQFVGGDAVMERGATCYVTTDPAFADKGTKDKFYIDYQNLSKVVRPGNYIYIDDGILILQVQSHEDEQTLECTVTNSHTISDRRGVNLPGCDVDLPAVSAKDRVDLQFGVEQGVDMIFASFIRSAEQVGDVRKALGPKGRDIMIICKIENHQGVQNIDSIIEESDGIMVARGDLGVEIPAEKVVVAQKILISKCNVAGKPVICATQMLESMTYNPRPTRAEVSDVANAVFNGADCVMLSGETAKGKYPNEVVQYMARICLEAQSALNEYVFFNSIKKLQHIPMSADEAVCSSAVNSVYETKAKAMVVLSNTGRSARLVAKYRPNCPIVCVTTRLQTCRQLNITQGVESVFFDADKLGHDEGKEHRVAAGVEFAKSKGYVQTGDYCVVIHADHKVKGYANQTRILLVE
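qHTS format; LmPK 0.1 nM; substrates PEP 0.5 mM and ADP 0.1 mM. One-hour room-temperature incubation, then coupled luciferase luminescence; 0.5 nM enzyme wells mark activation.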
SARS PLpro yeast – SARS-CoV PLP inhibition in yeast. Potency, µM (highest dose often 32.9 µM), for inactives: at the top dose activity, positive = growth rescue, hits mostly activators. AID 485353. S. cerevisiae expressing SARS-CoV PLpro, growth rescue. hit rate 0.19% among 330,000; note: potency is the fitted concentration of half-maximal effect; 0% is about no effect; nearly all actives have a fitted effect of over 55% in size
NS1 inh – inhibitors of influenza NS1 protein function; Potency, µM (series often up to 46.1 µM), without a hit: top-dose activity, positive = more growth; hit rate 0.4% among 270,000; note: potency is the fitted concentration of half-maximal effect; actives are rising curves; nearly all actives have a fitted effect of over 50% in size
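Read-out: OD600 growth recovery of NS1-expressing budding yeast. Cells grown overnight at 30C in -URA glucose medium, washed, resuspended and diluted 1:100 in 2% galactose assay medium, pH 6.0. Same strain lacking NS1 served as positive control.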
Tb PYK inh – inhibitors of Trypanosoma brucei pyruvate kinase; hit rate 0.12% among 410,000; Q57TT1; TbPYK enzyme, Kinase-Glo Plus ATP luminescence, 45 min; Potency, µM (top dose mostly 76.8 µM), for inactives: at the top dose activity, negative = inhibition, hits mostly inhibitors; active = well fitted curve in the direction sought with a large enough effect; inconclusive = small, poorly fitted or top-dose-only effect, or another doubt; inactive = no such curve, though single readings can be large; an effect the other way counts as inactive or inconclusive; note: potency is the fitted concentration of half-maximal effect; % is set by controls: 0 for no effect and ±100 for the full control effect; nearly all actives have a fitted effect of over 50% in size
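Glycolytic pyruvate kinase of T. brucei was incubated with substrate, test compound and 130 uM ADP for 45 minutes at room temperature. Luminescent Kinase-Glo Plus signal was measured after 10 minutes.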
Shiga toxin inh – inhibitors of Shiga toxin in Vero cells. Vero cells, Shiga toxin protein synthesis inhibition reporter. inhibition, % at 38.7 µM. hit rate 9.2% among 290,000. AID 2315; in the data active = inhibition mostly above about 28%, no sharp cut-off; inactive = mostly below about 43%; note: 0% is about no effect
Cycloheximide cs – counter-screen hit for Shiga toxin inhibitors, cycloheximide; cell reporter, cycloheximide protein synthesis inhibition counterscreen; max response, %; hit rate 12% among 300,000; in the data active = max response mostly above about 13%, no sharp cut-off; inactive = mostly below about 14%; note: read at 38.3 µM for the half of the compounds with a filed dose; 0% is about no effect
* = called active by the depositor; ? = inconclusive; . = not tested or not shown. Unless noted, calls come from the whole dose curve.

SMILES | LmPK inh | SARS PLpro yeast | NS1 inh | Tb PYK inh | Shiga toxin inh | Cycloheximide cs
CC(Oc1ccccc1)c1ccnc(N)n1 (centres undefined) | 0% | 1% | 6% | 4% | 22 | 22*
Cc1[nH]c(C)c(S(=O)(=O)NCc2ccc(OC(C)C)cc2)c1C(=O)N1CCCC1 | 4% | 0% | 1% | 4% | -5 | -5
Cc1cccc2nc(CSc3ncccc3C(=O)O)cn12 | -1% | 1% | . | -1% | -4 | -3
Cc1ccc(Cc2c(C3CCCCC3)nc3c4ccccc4ccn23)cc1 | . | . | . | 5% | . | .
Cc1cs/c(=N/C(=S)Nc2ccccc2)n1C | -1% | -26% | -3% | -9% | 143* | 101*
O=[N+]([O-])c1ccc(Cl)c(NC(=S)N2CCCC2)c1 | 2% | 17% | 0% | -1% | 50* | 33*
CC(C)(C)c1ccc(NC(=S)NCc2cccs2)cc1 | 6% | 13% | -34% | 1% | 54 | 23*
CNC(=O)c1ccc(NC(=O)CC2SC(N3CCCC3)=NC2=O)cc1 (centres undefined) | . | 0% | . | 1% | . | .
O=C(OCC(=O)N1CCOCC1)c1ccccc1OCc1ccccc1 | . | -2% | . | -1% | . | .
CCOc1ccc(N2C(=O)c3ccccc3NC2(C)CC)cc1 (centres undefined) | . | -2% | . | 6% | . | .
CC(C)(C)NC(=O)Cn1nnc(-c2ccc(OCc3c(F)cccc3Cl)cc2)n1 | 3% | 5% | 5% | -18% | 33 | 13*
O=C(NCCCN1CCOCC1)c1ccc(Cl)cc1Cl | 2% | 14% | 4% | -1% | 23 | 17*
COc1ccc([C@@H]2CC(=O)[C@@H]3CN(S(=O)(=O)c4ccc(Cl)cc4)[C@H](c4ccc(C)cc4)C[C@@H]3N2S(=O)(=O)c2ccccc2)cc1 | . | . | . | -6% | . | .
COc1cccc(C(=O)O/N=C(\N)c2ccncc2)c1OC | -11% | 5% | 0% | 4% | 27* | 35*
CC(Cc1ccco1)NC(=O)c1cccc(S(=O)(=O)N(C)C)c1 (centres undefined) | -5% | -1% | 3% | 0% | 67* | 30*
O=C1OCC/C1=C\NCCCCCCCCN/C=C1\CCOC1=O | . | . | . | -5% | . | .
O=C1[C@@H]2CSC(c3ccc(Cl)cc3)N2C(=O)N1c1ccccc1 (some centres undefined) | . | . | . | -3% | . | .
O=C(COc1ccccc1F)Nc1ccccc1C(=O)NC1CC1 | . | 5% | . | -6% | . | .
C/C(=N\Nc1nc(C(C)(C)C)cs1)c1ccc(O)cc1 | -3% | 10% | 24% | -5% | 121* | 53*
CCCOc1ccc(-c2nc(OC)c3ccccc3n2)cc1 | -1% | -17% | -17% | -7% | 112* | 35*
N#C/C(=C\c1cn(-c2ccccc2)nc1-c1cc2ccccc2o1)c1nc2ccccc2[nH]1 | 0% | -4% | 0% | 6% | 121* | 46*
Cc1ccc(-n2ncc3c(=O)n(CC(N)=O)cnc32)cc1C | 0% | 4% | 16% | 3% | 17 | 7
COc1ccc(NC(=O)Nc2ccc(F)c(F)c2)c(OC)c1 | 5% | 0% | -3% | 0% | -1 | 14*
CC1(CCc2ccc3c(c2)OCO3)NCCc2c1[nH]c1ccccc21 (centres undefined) | -1% | 0% | 0% | 6% | -13 | -1
CC(CN1CCOCC1)OC(=O)c1cccc(Br)c1 (centres undefined) | 1% | -6% | -1% | -10% | 21 | -2
SMILES | LmPK inh | SARS PLpro yeast | NS1 inh | Tb PYK inh | Shiga toxin inh | Cycloheximide cs
CCC(=O)Nc1ccc2oc(-c3cccnc3)nc2c1 | -4% | -1% | -6% | 1% | 48* | 35*
Cc1c(C(=O)c2ccccc2)oc2ccc3ccccc3c12 | 1% | 0% | 2% | -2% | 106* | 51*
Cc1nc(C(F)(F)F)ccc1C(=O)Nc1ccccc1F | 4% | 0% | 2% | 0% | 0 | 21
CC(C)(C)n1ncc2c(=O)n(Cc3c(F)cccc3Cl)cnc21 | 0% | -4% | -47% | 7% | 52 | 16*
O=C1OC(c2ccccc2)/C(=C(/O)c2ccccc2)C1=O (centres undefined) | 9% | -27% | 10% | -4% | 101* | 39*
Cc1ccc(CSCC(=O)Nc2ccccc2F)cc1 | 1% | 0% | . | -10% | 68* | 25*
COC(=O)CCCC[C@@H]1O[C@H](CCc2ccccc2)Cc2[nH][nH]c(=O)c21 | . | . | . | 3% | . | .
CC(C)[C@]1(O)[C@@H](OC(=O)c2ccc[nH]2)[C@]2(O)[C@@]3(C)C[C@@]4(O)O[C@@]5([C@H](O)[C@@H](C)CC[C@]35O)[C@]2(O)[C@]41C | . | . | -6% | . | . | .
Cc1cnc(NC(=O)c2cncc(Br)c2)s1 | -7% | 2% | . | -4% | 53* | 30*
Cc1cc(/C=C2\SC(=O)N(C)C2=O)c(C)n1-c1ccc(S(N)(=O)=O)cc1 | 2% | -1% | 2% | 0% | 42 | 22*
COC(=O)c1cc(C)nc(Sc2ccccc2N)n1 | 22% | 0% | -4% | 8.9µM* | 45* | 18*
Cc1ccc2nc(NCc3ccccc3)[nH]c2c1 | 3% | -5% | -6% | 0% | 91* | 34*
Cc1ccnc(NC(=O)c2cc3cc(F)ccc3s2)c1 | 0% | 1% | -15% | 0% | 83* | 45*
O=C(COC(=O)Cc1ccccc1[N+](=O)[O-])NCc1ccccc1Cl | 1% | 3% | -7% | -2% | -5 | -1
CC(NCC(=O)Nc1cc(S(=O)(=O)N2CCCCCC2)ccc1Cl)c1ccccc1 (centres undefined) | -7% | -10% | . | -10% | -23 | -4
Cc1ccc(-c2nnc(-c3cc(C)on3)o2)cc1 | -11% | 1% | -6% | -5% | 59* | 39*
CN(C)c1ccc(NC(=O)Nc2cccc(Cl)c2)cc1 | -8% | -8% | 9% | -11% | 50* | 31*
Cc1cc(C)cc(OC(=O)c2cc(-c3ccc(Cl)cc3)on2)c1 | . | . | . | 1% | . | .
COc1ccc(C(=O)Nc2ccc3c(c2)C(=O)N(C)C3=O)cc1OC | 1% | 8% | 2% | 6% | 32* | 17*
N#Cc1c(C(F)(F)F)cc(Cc2ccccc2)nc1SCC(=O)NCC(=O)O | . | . | . | -4% | . | .
Cc1ccc(S(=O)(=O)NCCC(=O)NCC(=O)Nc2c(C)cccc2C)cc1C | . | -2% | . | 3% | . | .
O=C(CCCCn1c(=O)c2ccccc2n(Cc2ccccc2F)c1=O)NCc1ccc2c(c1)OCO2 | . | . | . | 9% | . | .
CCN(CC)/C(Sc1ccccc1)=C(\C(Cl)=C(Cl)Cl)[N+](=O)[O-] | -12% | -2% | . | 4% | 7 | 11
COC(=O)c1ccc(/C=N/Nc2nc(C)c(C)s2)cc1 | -7% | 18% | -41% | -8% | 97* | 63*
